Among the test systems are SK-MEL-2 melanoma; EKVX NSCLC; SN12C renal; UO-31 renal; TK-10 renal; ACHN renal; CAKI-1 renal; A498 renal; CCRF-CEM leukemia; SR leukemia; RPMI-8226 leukemia; OVCAR-8 ovarian; OVCAR-5 ovarian; OVCAR-4 ovarian; SK-OV-3 ovarian; IGROV1 ovarian; OVCAR-3 ovarian; HS 578T breast; NCI/ADR-RES ovarian.
What all share (test): NCI-60 one-dose screen, 48 h (100 = growth as untreated, 0 = no growth, -100 = all killed)
Common to all, as to conditions: 10 µM unless noted

The source of these data is PubChem BioAssay (NCI).

This is part of a sample that, as a whole, favours compounds with a hit. Of some 83,000 tested, about 20% had one in any assay.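 Plates (96-well) were seeded with cells, treated with compound at one concentration, and incubated for 48 hours before percent growth was determined.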 Unmarked numbers belong to inactive results. Active and inactive are the calls of the source. How the source made its calls: active means growth percent below 10; inactive means the rest.

For `COC(=O)[C@]12CC[C@@H](C)[C@H](C)[C@@H]1C1=CC[C@@H]3[C@@]4(C)C(C=O)=C[C@@](C)(COS(C)(=O)=O)C4[C@H](O)C[C@@]3(C)[C@]1(C)CC2` (some centres undefined), the growth in the assay with SK-MEL-2 melanoma is -60.7% (active); in the assay with EKVX NSCLC, -22.4% (active); in the assay with SN12C renal it was -40.8% (active); in the assay on UO-31 renal, -96.6% (active); in the assay with TK-10 renal, -73.5% (active); in the assay on ACHN renal, -93.2% (active). The growth with CAKI-1 renal is -15.6% (active); in the assay on A498 renal it was -38.5% (active); in the assay on CCRF-CEM leukemia, -33.8% (active); with SR leukemia it was -33.3% (active); with RPMI-8226 leukemia, -10.7% (active); in the assay with OVCAR-8 ovarian, -50.1% (active). Moreover, the growth with OVCAR-5 ovarian was -38.3% (active); in the assay on OVCAR-4 ovarian, -52.8% (active); in the assay on SK-OV-3 ovarian, -35.2% (active); in the assay on IGROV1 ovarian, -13.4% (active); in the assay with OVCAR-3 ovarian, -88.7% (active); with HS 578T breast it was -30.6% (active). Further, the growth in the assay with NCI/ADR-RES ovarian is -1.9% (active).

Regarding `FC(F)(F)c1cc(Nc2ccc3cc(OCCCN4CCOCC4)ccc3n2)ccc1Cl`, the growth was 46% with SK-MEL-2 melanoma; 62.2% in the assay with EKVX NSCLC; 49.4% with SN12C renal; 27.6% in the assay with UO-31 renal; 43.3% in the assay on TK-10 renal; 29.5% with ACHN renal. For the same compound, the growth in the assay with CAKI-1 renal is 86.1%; in the assay with A498 renal it was 36.4%; in the assay on CCRF-CEM leukemia, 3.89% (active); with SR leukemia, -12.3% (active); in the assay with RPMI-8226 leukemia it was 7.22% (active); with OVCAR-8 ovarian, 31.3%. Besides, the growth is 59.1% in the assay with OVCAR-5 ovarian; 48.6% in the assay on OVCAR-4 ovarian; 58.3% in the assay with SK-OV-3 ovarian; 54.3% with IGROV1 ovarian; 6.22% (active) in the assay on HS 578T breast; 44.9% with NCI/ADR-RES ovarian.

As to `COc1cc(-c2nn(-c3ccccc3)cc2-c2ccnc(NCCNS(=O)(=O)c3ccc(Cl)cc3)n2)ccc1Cl`, the growth in the assay on SK-MEL-2 melanoma was 61.2%; with EKVX NSCLC it was 37%; with SN12C renal, 26.8%; in the assay on UO-31 renal, 21.2%; in the assay on TK-10 renal, 43%; in the assay on ACHN renal, 15.4%. The growth is 28.9% in the assay with CAKI-1 renal; 32% in the assay with A498 renal; 35.8% in the assay on CCRF-CEM leukemia; -19.4% (active) in the assay with SR leukemia; 35% with RPMI-8226 leukemia; 36.1% with OVCAR-8 ovarian. Besides, the growth in the assay with OVCAR-5 ovarian is 68.8%; in the assay with OVCAR-4 ovarian, 38.3%; in the assay with SK-OV-3 ovarian, 22.7%; in the assay with IGROV1 ovarian, 38.2%; in the assay on OVCAR-3 ovarian, 35.1%; in the assay on HS 578T breast, 58.4%. In addition, the growth in the assay with NCI/ADR-RES ovarian is 31.7%.

With `COc1cccc(-c2nn(-c3ccccc3)cc2-c2ccnc(NCCCNC(=O)c3cccc(C(F)(F)F)c3)c2)c1`, the growth in the assay with SK-MEL-2 melanoma is 33.4%; with EKVX NSCLC, 48.9%; in the assay on SN12C renal, 45.5%; in the assay with UO-31 renal, 10.9%; in the assay with TK-10 renal, 26.9%; in the assay with ACHN renal, 31.7%. The growth with CAKI-1 renal was 51.4%; in the assay on A498 renal, 43.6%; with CCRF-CEM leukemia, 21.5%; with SR leukemia, -29% (active); with RPMI-8226 leukemia, 9.33% (active); in the assay with OVCAR-8 ovarian, 22.4%. For the same compound, the growth was 71.6% in the assay with OVCAR-5 ovarian; 31.3% in the assay with OVCAR-4 ovarian; 28.3% in the assay with SK-OV-3 ovarian; 58.8% in the assay on IGROV1 ovarian; 41.4% with OVCAR-3 ovarian; 33.7% in the assay with HS 578T breast. Besides, the growth in the assay with NCI/ADR-RES ovarian is 22.6%.

`Cc1ccc(NCCN(C)C)c2c(=O)c3ccccc3sc12`: the growth in the assay with SK-MEL-2 melanoma is 71.9%; in the assay on EKVX NSCLC, 49.4%; in the assay on SN12C renal it was 25.1%; in the assay with UO-31 renal, -30.5% (active); in the assay with TK-10 renal it was 54.8%; in the assay on ACHN renal, 3.03% (active). Moreover, the growth with CAKI-1 renal was -20% (active); in the assay with A498 renal it was 37.6%; with CCRF-CEM leukemia, 27%; in the assay on SR leukemia it was 17%; in the assay on RPMI-8226 leukemia, -23.4% (active); in the assay on OVCAR-8 ovarian it was 16.3%. Further, the growth in the assay with OVCAR-5 ovarian is 62%; with OVCAR-4 ovarian, 42.4%; in the assay on IGROV1 ovarian, -30.9% (active); with OVCAR-3 ovarian, 33.8%; in the assay on HS 578T breast, 46.4%; with NCI/ADR-RES ovarian, 38.6%.

`COc1cccc(-c2nn(-c3ccccc3)cc2-c2ccnc(NCCCNC(=O)c3ccccc3)c2)c1`: the growth in the assay on SK-MEL-2 melanoma was 63.6%; in the assay on EKVX NSCLC, 55.8%; in the assay on SN12C renal it was 67.2%; in the assay on UO-31 renal, 39.3%; in the assay with TK-10 renal, 60.7%; with ACHN renal, 69%. Besides, the growth in the assay on CAKI-1 renal was 67.3%; in the assay with A498 renal, 59.4%; with CCRF-CEM leukemia, 27.7%; with SR leukemia it was -19.8% (active); in the assay on RPMI-8226 leukemia, 27.9%; with OVCAR-8 ovarian it was 38%. Further, the growth in the assay on OVCAR-5 ovarian was 92.7%; with OVCAR-4 ovarian it was 43.1%; in the assay with SK-OV-3 ovarian, 41.7%; in the assay on IGROV1 ovarian, 67.1%; in the assay on OVCAR-3 ovarian, 51.2%; with HS 578T breast it was 51.3%. The growth with NCI/ADR-RES ovarian is 27.1%.

In the case of `Cc1cc(NCc2cc(Nc3ccnc4cc(Cl)ccc34)ccc2F)nc(N2CCOCC2)n1`, the growth is 84.6% with SK-MEL-2 melanoma; 54.3% with EKVX NSCLC; 31.4% with SN12C renal; -47.8% (active) with UO-31 renal; -10.4% (active) with TK-10 renal; -79.5% (active) in the assay with ACHN renal. The growth in the assay with CAKI-1 renal is 60.3%; in the assay on A498 renal, 51.7%; in the assay with CCRF-CEM leukemia it was 1.04% (active); with SR leukemia it was -13% (active); in the assay on RPMI-8226 leukemia, 29.4%; in the assay on OVCAR-8 ovarian, 36.3%. Also, the growth was 76.5% with OVCAR-5 ovarian; 7.29% (active) with OVCAR-4 ovarian; 0.55% (active) with SK-OV-3 ovarian; 49.7% in the assay with IGROV1 ovarian; 16.1% in the assay on OVCAR-3 ovarian; 16.5% in the assay on HS 578T breast. Further, the growth with NCI/ADR-RES ovarian is 25%.

For `Cc1cc(NCc2cc(Nc3ccnc4cc(Cl)ccc34)ccc2F)nc(N2CCSCC2)n1`, the growth with SK-MEL-2 melanoma was 47.6%; in the assay with EKVX NSCLC, 58.7%; with SN12C renal, 34.9%; in the assay with UO-31 renal, -10.2% (active); in the assay on TK-10 renal, -58.3% (active); in the assay on ACHN renal, -81.4% (active). For the same compound, the growth in the assay on CAKI-1 renal is 60.9%; in the assay on A498 renal, 45%; in the assay with CCRF-CEM leukemia, -10.4% (active); in the assay on SR leukemia it was -11.7% (active); in the assay with RPMI-8226 leukemia it was -9.52% (active); in the assay with OVCAR-8 ovarian, 19.2%. In addition, the growth was 78.7% in the assay on OVCAR-5 ovarian; 10.3% with SK-OV-3 ovarian; 40.6% in the assay on IGROV1 ovarian; -32.6% (active) with OVCAR-3 ovarian; -1.47% (active) in the assay with HS 578T breast; 15.7% in the assay with NCI/ADR-RES ovarian.
